Data as given in PubChem BioAssay (NCI).
About 83,000 compounds went through this panel and 20% of them were active in at least one assay; those are over-represented in the sample as a whole.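 Assay: single dose, 48 h. Readout: percent growth (0 = no net growth; negative = cell death). Active: <10.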 Values without a mark were called inactive. Calls of active or inactive are those of the source.

system: OVCAR-5 ovarian; test: NCI-60 one-dose screen, 48 h (100 = growth as untreated, 0 = no growth, -100 = all killed); conditions: 10 µM unless noted

| SMILES | growth |
| --- | --- |
| CCOC(=O)c1ccccc1OC(=O)NNc1ccccc1 | 83.7% |
| CC(=O)n1c2ccccc2c2ccccc21 | 89.3% |
| O=C(/C=C/c1cc2ccccc2[nH]c1=O)c1ccc(O)cc1 | 78.6% |
| CC(C)C/C(=N\NC(=O)c1ccncc1)c1cc(Cl)ccc1O | 37.3% |
| COc1ccc(/C=N/NC(=O)c2ccc(S(C)(=O)=O)cc2)cc1OC | 111% |
| COc1cc(/C=C/C(=O)c2ccc(F)cc2)ccc1OCCCCCOc1cc2c(cc1OC)C(=O)N1CCCC1C=N2 (stereo not given) | -5.07% (active) |
| CCCCOc1ccc(C(C)(C)c2ccc(OCCCC)cc2)cc1 | 109% |
| CCCCCCCC/C=C/CCCCCCCC1=NC(C)(C)CN1CCO | 87.3% |
| COc1cc(/C=C2\COc3ccc(O)c(O)c3C2=O)cc(OC)c1 | -29.2% (active) |
| CCCCCCCC/C=C/CCCCCCCC1=NC(C)(C)CN1CC(C)O (stereo not given) | 83.8% |
| O=C1N(C2CCCCC2)C(=O)N1C1CCCCC1 | 28.9% |
| CC12CCC3C(CCC4CC(=O)/C(=C\O)CC43C)C1CCC(=O)O2 (stereo not given) | 95.7% |
| Nc1ccccc1-c1ccc([N+](=O)[O-])cc1 | 75% |
| ClC1=C(Cl)C(Cl)=C(Cl)C1=Cc1ccc(Cl)cc1 | 71.9% |
| O=C(Cc1ccccn1)C(F)(F)C(F)(F)C(F)(F)F | 113% |
| CC1=C(C(=O)Nc2ccccc2)C(c2ccc3c(c2)OCCO3)NC(=O)N1 (stereo not given) | 102% |
| O=C(/C=C/c1ccccc1)CC(c1ccccc1)N1CCOCC1 (stereo not given) | 98.7% |
| COc1cccc(/C=C2\COc3ccc(O)c(O)c3C2=O)c1OC | 2.35% (active) |
| CCOc1cc(C(C)(C)C)ccc1C1=N[C@H](c2ccc(Cl)cc2)[C@H](c2ccc(Cl)cc2)N1C(=O)N1CCN(CC#Cc2cccc3c2CN([C@@H]2CCC(=O)NC2=O)C3=O)CC1 | 76% |
| CCCCCCCCCCCCCCCCCC1=NC(C)(C)CN1CCO | 82.4% |
| COc1ccc(OC)c(/C=C/c2nc(=S)n(-c3ccc(Cl)cc3)[nH]2)c1 | 116% |
| Clc1ccccc1[C@@H]1C[C@@H]2Cc3cc(Br)c4ccccc4c3N1O2 | 70.9% |
| CCCCC(C#N)C(N)=O (stereo not given) | 106% |
| Cc1cccc(Cl)c1NC(=O)c1ccc2nc(NC(=O)NC3CC(C)(C)NC(C)(C)C3)sc2c1 | 78% |
| Cc1c(C(N)=O)sc2c1C(=O)N(Cc1ccccc1)C1=NN=C(c3ccc(Cl)cc3)CN12 | 57.2% |
| ClC1=C(Cl)C(=C2C(Cl)=C(Cl)C(Cl)=C2Cl)C(Cl)=C1Cl | 115% |
| Clc1ccc(-n2cnc3c(Cl)ncnc32)cc1Cl | 82.5% |
| CC1CC(C)/C(=N/NC(N)=O)C(C(O)CC2CCC(=O)NC2=O)C1 (stereo not given) | 52.1% |
| CN1C(=O)/C(=C/c2nc(-c3cccc(F)c3)n3ccccc23)c2ccccc21 | 100% |
| O=C1OCCCCCCCCCC#Cc2ccccc21 | 99% |

system: OVCAR-4 ovarian; test: as above; conditions: 10 µM unless noted

| SMILES | growth |
| --- | --- |
| CCOC(=O)c1ccccc1OC(=O)NNc1ccccc1 | 63.6% |
| CC(=O)n1c2ccccc2c2ccccc21 | 105% |
| CSc1ccc2c(c1)N(CCC1CCCCN1C)c1ccccc1S2 (stereo not given) | 64% |
| O=C(/C=C/c1cc2ccccc2[nH]c1=O)c1ccc(O)cc1 | 62.9% |
| COc1ccc(-c2c(-c3cc(OC)c(OC)c(OC)c3)noc2N)cc1 | 38.8% |
| CC(C)C/C(=N\NC(=O)c1ccncc1)c1cc(Cl)ccc1O | 14.5% |
| COc1ccc(/C=N/NC(=O)c2ccc(S(C)(=O)=O)cc2)cc1OC | 96.2% |
| CO[C@H]1/C=C/O[C@@]2(C)Oc3c(C)c(O)c4c(O)c(c(/C=N/N5CCN(C)CC5)c(O)c4c3C2=O)NC(=O)/C(C)=C\C=C\C(C)[C@H](O)[C@@H](C)[C@@H](O)[C@@H](C)[C@@H](OC(C)=O)[C@@H]1C (stereo not given in full) | 103% |
| COc1cc(/C=C/C(=O)c2ccc(F)cc2)ccc1OCCCCCOc1cc2c(cc1OC)C(=O)N1CCCC1C=N2 (stereo not given) | -37.5% (active) |
| CCCCOc1ccc(C(C)(C)c2ccc(OCCCC)cc2)cc1 | 108% |
| CCCCCCCC/C=C/CCCCCCCC1=NC(C)(C)CN1CCO | 52.3% |
| COc1cc(/C=C2\COc3ccc(O)c(O)c3C2=O)cc(OC)c1 | 31.1% |
| CCCCCCCC/C=C/CCCCCCCC1=NC(C)(C)CN1CC(C)O (stereo not given) | 61.7% |
| CC12CCC3C(CCC4CC(=O)/C(=C\O)CC43C)C1CCC(=O)O2 (stereo not given) | 112% |
| Nc1ccccc1-c1ccc([N+](=O)[O-])cc1 | 63.2% |
| CC(C)COCC(CN(Cc1ccccc1)c1ccccc1)N1CCCC1 (stereo not given) | 49.9% |
| O=C(Cc1ccccn1)C(F)(F)C(F)(F)C(F)(F)F | 109% |
| CC1=C(C(=O)Nc2ccccc2)C(c2ccc3c(c2)OCCO3)NC(=O)N1 (stereo not given) | 106% |

| SMILES | growth |
| --- | --- |
| O=C(/C=C/c1ccccc1)CC(c1ccccc1)N1CCOCC1 (stereo not given) | 105% |
| COc1cccc(/C=C2\COc3ccc(O)c(O)c3C2=O)c1OC | 35.3% |
| Cc1cc(CC(=O)O)n(C)c1C(=O)c1ccc(Cl)cc1 | 119% |
| CCOc1cc(C(C)(C)C)ccc1C1=N[C@H](c2ccc(Cl)cc2)[C@H](c2ccc(Cl)cc2)N1C(=O)N1CCN(CC#Cc2cccc3c2CN([C@@H]2CCC(=O)NC2=O)C3=O)CC1 | 26.5% |
| CCCCCCCCCCCCCCCCCC1=NC(C)(C)CN1CCO | 33.5% |
| COc1ccc(OC)c(/C=C/c2nc(=S)n(-c3ccc(Cl)cc3)[nH]2)c1 | 91.6% |
| Clc1ccccc1[C@@H]1C[C@@H]2Cc3cc(Br)c4ccccc4c3N1O2 | 49.9% |
| CCCCC(C#N)C(N)=O (stereo not given) | 107% |
| Cc1cccc(Cl)c1NC(=O)c1ccc2nc(NC(=O)NC3CC(C)(C)NC(C)(C)C3)sc2c1 | 95.3% |
| Cc1c(C(N)=O)sc2c1C(=O)N(Cc1ccccc1)C1=NN=C(c3ccc(Cl)cc3)CN12 | 48.6% |
| ClC1=C(Cl)C(=C2C(Cl)=C(Cl)C(Cl)=C2Cl)C(Cl)=C1Cl | 100% |
| Clc1ccc(-n2cnc3c(Cl)ncnc32)cc1Cl | 103% |
| OC(c1cc(C(F)(F)F)nc2c(C(F)(F)F)cccc12)C1CCCCN1 (stereo not given) | 56.7% |
| CC[C@]1(O)CC2CN(CCc3c([nH]c4ccccc34)[C@@](C(=O)OC)(c3cc4c(cc3OC)N(C)[C@H]3[C@@](O)(C(=O)OC)[C@H](OC(C)=O)[C@]5(CC)C=CCN6CC[C@]43[C@@H]65)C2)C1 (stereo not given in full) | 33.2% |
| CC1CC(C)/C(=N/NC(N)=O)C(C(O)CC2CCC(=O)NC2=O)C1 (stereo not given) | 57.7% |
| CN1C(=O)/C(=C/c2nc(-c3cccc(F)c3)n3ccccc23)c2ccccc21 | 41.9% |
| O=C1OCCCCCCCCCC#Cc2ccccc21 | 91.3% |
